# Measured values taken from PubChem BioAssay AID651955 (The Scripps Research Institute Molecular Screening Center, 2012).
# Screen size: about 2,400 compounds; about 40 (2%) were called active. Only a sample is shown. Values without a mark were called inactive. Cut-off read from the data, not from the text of the source: active = activation above about 37%; inactive = the rest.
# Biological target: Trace amine-associated receptor 1 (Homo sapiens) (UniProt Q96RJ0)
# Test: TAAR1 activation by candidate antagonists – cell-based, fluorescence, counter-screen for TAAR1 antagonist project (AID 651955);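 note: CHO cells stably expressing TAAR1 with calcium dye readout; 0% = DMSO vehicle and 100% = full agonist response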
# Settings: hTAAR1 cell line, agonist mode, at 3 µM, active compounds read high
# Sequence of Trace amine-associated receptor 1 (Homo sapiens) (Q96RJ0 whole entry, looked up): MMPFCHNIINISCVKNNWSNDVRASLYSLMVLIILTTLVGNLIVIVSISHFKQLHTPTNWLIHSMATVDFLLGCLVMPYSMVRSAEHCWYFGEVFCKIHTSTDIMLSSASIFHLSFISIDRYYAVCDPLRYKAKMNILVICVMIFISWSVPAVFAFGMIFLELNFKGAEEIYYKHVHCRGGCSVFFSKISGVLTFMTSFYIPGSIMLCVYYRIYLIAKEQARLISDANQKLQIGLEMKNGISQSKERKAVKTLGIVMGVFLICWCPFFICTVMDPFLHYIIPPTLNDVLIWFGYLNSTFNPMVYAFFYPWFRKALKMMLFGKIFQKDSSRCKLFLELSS
row,Structure (SMILES),activation [%]
1,COc1ccc(CCNC(=O)c2ccc(CS(=O)(=O)c3ccc(Br)cc3)o2)cc1OC,12.3
2,CCCCNc1c(-c2cccc(Sc3ccc(OC)cc3)c2)nc2ccccn12,6.5
3,O=C(N/N=C/c1ccc(OC(=O)c2ccccc2Cl)cc1)c1ccc(O)cc1,13.1
4,COc1cc(OC)cc(C(=O)OCC(=O)Nc2sccc2C(N)=O)c1,16.7
5,CCOc1ccc(NC(=O)N2CC=C(n3c(=O)[nH]c4ccccc43)CC2)cc1,6.44
6,Cn1c(C(=O)NCCc2ccsc2)cc2c(=O)n(C)c3ccccc3c21,4.37
7,C[C@H](O)[C@@H]1C(=O)N2CCc3c([nH]c4c(-c5ccc6c(c5)OCO6)cccc34)[C@@H]2C[C@@H]1N(C)C(=O)c1ccco1,7.7
8,COc1cc(SC#N)ccc1N=Cc1c(C)[nH]n(-c2ccc(C)cc2)c1=O,1.06
9,COc1ccc(C(=O)Nc2cccc(NC(=O)c3ccc(OC)cc3OC)n2)c(OC)c1,6.39
10,O=C(NCC1CCCO1)c1cc2c([nH]c3ccccc32)c(-c2ccc(F)cc2)n1 (configuration not stated),3.66
11,O=C(Nc1ccccc1-c1nnn(CC(=O)N2CCN(c3ccccc3)CC2)n1)c1cccs1,6.9
12,NNC(=O)CNC(c1ccccc1)c1cc(Cl)ccc1NC(=O)c1ccccc1 (configuration not stated),8.83
13,CCOc1cc(/C=N/NC(=O)c2cc(-c3ccccc3)nc3ccccc23)ccc1O,15.8
14,Clc1ccc(Nc2ncnc3c2nnn3Cc2ccccc2)cc1,6.12
15,CCOC(=O)C1=C(NC(=S)NC(=O)c2ccccc2)c2ccccc2CC1(C)C,31.1
16,CSC(=S)N/N=C/c1c[nH]c2ccccc12,12

row,Structure (SMILES),activation [%]
1,Cc1ccc2cccc(OCCCOc3ccccc3CO)c2n1,11.3
2,O=C(Nc1ccc(-c2nnc(-c3ccccc3)o2)cc1)c1ccc(Br)o1,-1.1
3,CCN=C1SC(CC(=O)Nc2ccc(C)cc2)C(=O)N1CC (configuration not stated),12.6
4,Nc1nonc1-n1nnc(C(=O)N/N=C/c2c[nH]c3ccccc23)c1-c1ccccc1,2.36
5,Cc1ccc2c(c1)N(CC(=O)NCCc1ccc(Cl)cc1)C(=O)c1cccnc1O2,5.11
6,Cc1nc(N2CCN(c3ccccn3)CC2)c2c(C)c(C(=O)Nc3ccc(F)cc3)sc2n1,5.28
7,COc1ccc(-c2cc(C(=O)Nc3ccccc3O)c3ccccc3n2)cc1,16.7
8,Oc1ccc(/C=N/Nc2nc(-c3ccccc3F)nc3ccccc23)c(O)c1,9.34
9,OC(c1ccccc1)(c1ccccc1)C1CCN(CCCOc2ccc(-c3ccsc3)cc2)CC1,33.1
10,CSc1nc(-c2ccccc2)nc(C(Cl)Cl)n1,2.73
11,COc1ccc(OC)c2[nH]c(=O)c(CCNC(=O)C(=O)c3c[nH]c4ccccc34)cc12,10.8
12,O=c1[nH]c(CSc2ncc(-c3ccc(F)cc3)n2Cc2ccco2)nc2ccccc12,17.5
13,Cc1ccccc1OCC(=O)Nc1ccc(N2CCN(C(=O)C(C)C)CC2)c(Cl)c1,10.6
14,COc1ccc(S(=O)(=O)N(CC(=O)NCc2ccco2)c2ccc(F)cc2)cc1,7.31
15,N#Cc1cccc(NC(=O)COC(=O)c2ccccc2C(=O)c2ccc(Cl)c([N+](=O)[O-])c2)c1,3.29
16,Cc1ccc(SCc2c(C(=O)N/N=C/c3cccnc3)nnn2-c2nonc2N)cc1,17.1
